Measurements published in PubChem BioAssay AID1159580 (chemical genetic matrix, 2015).
Several values for one entry are separate records, joined by “and”; a condition that tells them apart may be missing. Equal entries are not always repeated. Among all 5,500 compounds or so, about 2,000 (36%) were called active. Inconclusive results (about 18%) are left out. Cut-off read from the data, not from the text of the source: active = normalized growth mostly below about 0.91 (no sharp cut-off); inconclusive = no clear call, values can overlap the other calls; inactive = mostly above about 0.92. The list shows a part of the results.

Assay: chemical genetic growth profiling, strain panel (AID 1159580);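 note: tested at 20 µM; growth read once vehicle control cultures reached saturation at 30 °C; 1 = growth at the plate median or of vehicle wells; lower values mean less growth of the strain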
Details: S. cerevisiae deletion strains, growth OD

Measured: normalized growth

CC(=O)OCC1=C(C(=O)O)N2C(=O)[C@@H](NC(=O)CSc3ccncc3)[C@H]2SC1
inactive: locus YAL013W, strain DEP1, hits give low values 0.988 | locus YAL021C, strain ccr4, hits give low values 1.02 | locus YAL026C, strain drs2, hits give low values 1.02 | locus YAL030W, strain snc1, hits give low values 1 | locus YBL061C, strain skt5, hits give low values 1.04 | locus YBR009C, strain hhf1, hits give low values 1.01 | locus YBR021W, strain FUR4, hits give low values 1.02 | locus YBR023C, strain chs3, hits give low values 1.04 | locus YBR171W, strain sec66, hits give low values 1.02 | locus YBR229C, strain ROT2, hits give low values 0.95 | locus YBR231C, strain swc5, hits give low values 1.04 | locus YBR279W, strain paf1, hits give low values 1.03 | locus YCL011C, strain gbp2, hits give low values 1.01 | locus YCL016C, strain dcc1, hits give low values 1.02 | locus YCL029C, strain bik1, hits give low values 1 | locus YCL061C, strain MRC1, hits give low values 1.01 | locus YCL069W, strain vba3, hits give low values 1.02 | locus YCR088W, strain abp1, hits give low values 1.02 | locus YDL005C, strain med2, hits give low values 1.02 | locus YDL035C, strain GPR1, hits give low values 0.959 | locus YDL040C, strain nat1, hits give low values 1.02 | locus YDL074C, strain BRE1, hits give low values 1 | locus YDL101C, strain DUN1, hits give low values 0.988 | locus YDL185W, strain tfp1, hits give low values 0.966 | locus YDL192W, strain arf1, hits give low values 0.984 | locus YDR001C, strain nth1, hits give low values 1.02 | locus YDR069C, strain doa4, hits give low values 1.04 | locus YDR101C, strain arx1, hits give low values 0.976 | locus YDR137W, strain rgp1, hits give low values 1 | locus YDR159W, strain sac3, hits give low values 1.03 | locus YDR162C, strain NBP2, hits give low values 0.946 | locus YDR195W, strain ref2 1.03 | locus YDR297W, strain sur2, hits give low values 1.02 | locus YDR318W, strain mcm21, hits give low values 0.99 | locus YDR334W, strain swr1, hits give low values 1.01 | locus YDR335W, strain msn5, hits give low values 1.03 | locus YDR388W, hits give low values 0.988 | locus YDR392W, strain spt3, hits give low values 0.957 | locus YDR502C, strain sam2, hits give low values 0.998 | locus YEL003W, strain gim4, hits give low values 1.03 | locus YEL037C, strain rad23, hits give low values 1 | locus YEL061C, strain CIN8 (second series), hits give low values 1.05 | locus YEL061C, strain CIN8, hits give low values 0.99 | locus YER015W, strain faa2, hits give low values 1.01 | locus YER016W, strain bim1, hits give low values 1.03 | locus YER110C, hits give low values 0.991 | locus YER111C, strain swi4, hits give low values 0.997 | locus YER155C, strain BEM2 (second series), hits give low values 0.992 | locus YER155C, strain BEM2, hits give low values 0.994 | locus YER167W, strain BCK2, hits give low values 0.995 | locus YFR010W, strain ubp6, hits give low values 1.02 | locus YGL078C, strain dbp3, hits give low values 0.995 | locus YGL086W, strain mad1, hits give low values 0.981 | locus YGL167C, strain pmr1, hits give low values 1.03 | locus YGL173C, strain kem1, hits give low values 1.03 | locus YGL227W, strain vid30, hits give low values 1.01 | locus YGL240W, strain doc1, hits give low values 1.03 | locus YGL248W, strain PDE1, hits give low values 1.01 | locus YGL253W, strain hxk2, hits give low values 1.02 | locus YGR078C, strain PAC10, hits give low values 0.989 | locus YGR135W, strain pre9, hits give low values 1.04 | locus YGR252W, strain gcn5, hits give low values 1.02 | locus YHR013C, strain ard1, hits give low values 1.03 | locus YHR027C, strain rpn1, hits give low values 1.02 | locus YHR030C, strain SLT2, hits give low values 0.983 and 0.995 | locus YHR079C, strain IRE1 (second series), hits give low values 0.997 | locus YHR079C, strain IRE1, hits give low values 1.01 | locus YHR094C, strain hxt1, hits give low values 0.991 | locus YHR129C, strain ARP1, hits give low values 0.984 | locus YHR142W, strain chs7, hits give low values 1.03 | locus YHR200W, strain rpn10, hits give low values 0.984 | locus YIL066C, strain RNR3, hits give low values 0.969 | locus YIL073C, strain SPO22, hits give low values 1.03 | locus YIL125W, strain kgd1, hits give low values 0.984 | locus YIR030C, strain dcg1, hits give low values 0.993 | locus YJL092W, strain hpr5, hits give low values 1.02 | locus YJL095W, strain BCK1 (second series), hits give low values 1.02 | locus YJL095W, strain BCK1, hits give low values 1.05 and 0.991 | locus YJL115W, strain asf1, hits give low values 1.03 | locus YJL129C, strain trk1, hits give low values 1.01 | locus YJL134W, strain LCB3, hits give low values 0.991 | locus YJL154C, strain vps35, hits give low values 1.02 | locus YJL164C, strain tpk1, hits give low values 1.01 | locus YJL166W, strain qcr8, hits give low values 1.03 | locus YJL168C, strain set2, hits give low values 0.99 | locus YJL187C, strain SWE1 (second series), hits give low values 1 | locus YJL187C, strain SWE1, hits give low values 1.02
